Test results taken from PubChem BioAssay (NCI).
Compounds without any hit were thinned out: in the full panel of roughly 83,000, 20% have a hit.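 Percent growth is the endpoint: 0 to 100 indicates growth inhibition (40 means 60% inhibition), 0 means no net growth, and negative values indicate cell death.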 Values without a mark were called inactive. The source made the active and inactive calls.

These compounds were tested on HOP-62 NSCLC (assay: NCI-60 one-dose screen, 48 h (100 = growth as untreated, 0 = no growth, -100 = all killed)). Settings: 10 µM unless noted.
Experimental: Growth inhibition of the HOP-62 human Non-Small Cell Lung tumor cell line is measured as a screen for anti-cancer activity. Cells are grown in 96 well plates and exposed to the test compound for 48 hours. Compounds are tested at a single concentration, which is 10^-5 M for most compounds. The reported endpoint is percent growth (GI% or GIPRCNT), where numbers from 0 - 100% represent growth inhibition, and numbers from -100% - 0 represent cell death. For example, a value of 40 represents 60% growth inhibition. A value of 0 means no net growth occurred over the course of the experiment. A value of -40 indicates 40% of cells at the beginning of the experiment died by the end of the experiment. A value of -100 means all cells are dead at the end of the experiment.
NCI-60 Human Tumor Cell Lines Screen was performed using the standard one-dose NCI protocol, which is described in more detail at https://dtp.cancer.gov/discovery_development/nci-60/default.htm.
Compounds with GIPRCNT values below 10 were considered active. Activity score was based on GIPRCNT using the following formula: […]
Score is 0 for GIPRCNT values of 100 or above, 50 for GIPRCNT values of 0, and 100 for GIPRCNT values of -100.

| SMILES | growth |
| --- | --- |
| Cc1cc2c(O)c(-c3cc(Cl)ccc3Cl)c3sc(=O)oc3c2cc1C | 87.8% |
| O=C1c2c(c3c4ccc(Br)cc4oc3c3[nH]c4ccccc4c23)C(=O)N1O | 29.3% |
| O=C(NCc1ccccc1)Nc1ccccc1CNc1nc(Nc2ccc(OCCN3CCCC3)cc2)ncc1Cl | 86.2% |
| O=C(CN1C(=O)CCC1=O)Nc1ncc(Cc2ccc(F)cc2)s1 | 105% |
| CCOC(=O)c1c(NC(=O)c2ccc(C(C)C)cc2)sc2c(CN(C)C)c(O)ccc12 | 89.9% |
| Oc1c(Cl)cc(Cl)cc1/C=N/Nc1nnc(N/N=C/c2cc(Cl)cc(Cl)c2O)c2ccccc12 | 20.6% |
| COc1ccc(/C=C2\COc3ccc(O)c(O)c3C2=O)cc1 | 10.8% |
| CCN(CC)CCCN1C(=O)c2c(c(C)c3c(oc4cc(O)ccc43)c2C)C1=O | 94.5% |
| N=C(N)c1ccc(-c2ccc(-c3ccc(F)cc3)o2)o1 | 38.1% |
| O=C(O)c1ccc(-n2cc(/C=N/Nc3ccc(F)cc3)c(-c3cc4ccccc4oc3=O)n2)cc1 | 84.3% |
| CCC(C)N(c1ccc(Cl)cc1)c1nc(-c2ccc(Br)cc2)cs1 (stereo not given) | 90.9% |
| Cc1ccc(C(C(N)=O)C(C(N)=O)c2ccccc2)cc1 (stereo not given) | 111% |
| Cc1ccc2c3c(c(=O)[nH]c2c1)C1(C(C#N)=C(N)O3)c2cc(Br)ccc2-c2ccc(Br)cc21 | -27.5% (active) |
| O=C1/C(=C/c2ccc(F)cc2)COc2ccc(O)c(O)c21 | 8.74% (active) |
| C=CCn1cc(-c2nc3ccccc3s2)c2cc(-c3ccc4c5c(cccc35)C(=O)N(N)C4=O)ccc21 | 90.2% |
| OCc1cccc(-c2ccc3ncc(-c4nc(NC5CC5)ncc4F)n3c2)c1 | 2.21% (active) |
| O=C(Cn1c(=O)sc2ccccc21)NNS(=O)(=O)c1ccccc1[N+](=O)[O-] | 108% |
| O=C(/C=C(/C=C/c1cccc2[nH]ccc12)OB(F)F)/C=C/c1cccc2[nH]ccc12 | -35.7% (active) |
| CN1C(=O)/C(=C/c2cn(-c3ccccc3)nc2-c2ccccc2)SC1=S | 97.9% |
| O=C1N(Cc2ccccc2Cl)c2ccccc2C12NN=C(c1cccc(Cl)c1)S2 (stereo not given) | -22.6% (active) |

| SMILES | growth |
| --- | --- |
| O=S(=O)(Nc1ccc(Cl)cc1)c1ccc(-c2cnc(C3CC3)o2)cc1 | 28.8% |
| CCCCNC(=O)Oc1ccc(/C(=C(/CC)Cc2ccccc2)c2ccc(OCCN3CCCCCC3)cc2)cc1 | 74.8% |
| Cc1nn(-c2ccccc2)c(Oc2ccccn2)c1-c1nc2ccccc2s1 | 112% |
| CCCc1cc(NC)nc(S(=O)(=O)CC)n1 | 110% |
| COc1ccccc1NC(=O)Cn1cc(CN2CCN(c3ccnc4cc(Cl)ccc34)CC2)nn1 | 86.2% |
| O=C(NNC(=O)c1ccc(-n2cc(-c3ccccc3)nn2)cc1)Nc1ccccc1 | 94.8% |
| N#Cc1c(-c2cccs2)cc(-c2cccnc2)[nH]c1=O | 90.3% |
| O=C(NNc1nccc(Nc2ccc(S(=O)(=O)Nc3ccncc3)cc2)n1)c1ccccc1 | 89.2% |
| C=C(C)[C@@H]1CC[C@]2(C(=O)NCC#CCN3CCN(C)CC3)CC[C@]3(C)[C@H](CC[C@@H]4[C@@](C)(CCC#N)[C@H](C(=C)C)CC[C@]43C)[C@@H]12 | 65.6% |
| CC(C)OC(=O)c1ccc2[nH]c(O)c(C(=Nc3ccc(N(C)C(=O)CN4CCN(C)CC4)cc3)c3ccccc3)c2c1 | -68.8% (active) |
| CCN(CC)CCSc1nc(-c2ccccc2)c(C#N)c(=O)[nH]1 | 55% |
| Cc1ccccc1NC(=O)c1sc2nc(C)c(C(=O)/C=C/c3ccccc3)cc2c1N | 9.21% (active) |
| O=S(=O)(NCCCNc1nccc(-c2c(-c3ccc(F)c(O)c3)nc3occn23)n1)c1ccccc1 | 102% |
| Nc1nc2c([nH]1)c1[nH]c3ccccc3c1c1[nH]c3ccccc3c21 | 67.8% |
| O=C1/C(=C/c2cccs2)SC(=S)N1CCCN1CCOCC1 | 111% |
| CCOC(=O)c1cnc2ccccc2c1Cl | 99.6% |
| Clc1ccc(Nc2nnc(COc3ccccc3)c3ccccc23)cc1 | 13.1% |
| COc1ccc(-c2nn(-c3ccccc3)cc2/C=C2/SC(=S)N(C)C2=O)cc1 | 25.3% |
| C=CCc1c(O)c(C(=O)/C=C/c2ccc(Cl)cc2)c(OC)c2ccoc12 | 85.4% |
| COC(=O)c1c2c(c(C)[n+]([O-])c1C)C(=O)C(NCc1ccc(Cl)cc1)=CC2=O | 78.2% |
